Assay results published in PubChem BioAssay (NCI).
Where “and” joins values, the source holds several entries; their conditions need not be identical. Equal entries are not always repeated. The panel holds about 83,000 compounds, 20% with a hit somewhere; the sample as a whole holds those more often.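 Cell lines were cultured in 96-well plates, exposed to a single compound concentration, and assessed for percent growth 48 hours later.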 Values without a mark were called inactive. Calls of active or inactive are those of the source. The calls were made as follows: active = growth percent below 10; inactive = the rest.

What follows are molecules tested on RXF 393 renal (assay: NCI-60 one-dose screen, 48 h (100 = growth as untreated, 0 = no growth, -100 = all killed)). Settings: 10 µM unless noted.

Point of comparison: `COC(=O)N/N=C/c1c[n+]([O-])c2ccccc2[n+]1[O-]`, growth 125%. Against it:
- ON=C1CCCCCCCC1 — lower, 112%
- O=S(=O)(O)c1ccc(N=Nc2ccc(N=Nc3cccc4ccccc34)c(S(=O)(=O)O)c2)cc1 — lower, 119%
- COc1ccc(-c2nn3c(-c4cc(F)c(Cl)cc4Cl)nnc3s2)cc1 — lower, 61.4%
- CCCCC1COc2cccc3c2N1C=C/C3=C\C(=O)N(C)c1cccc(Cl)c1 (stereo unspecified) — lower, 108%
- COc1ccc(/C=C2\COc3ccc(O)c(O)c3C2=O)c(OC)c1OC — lower, 50.8%
- COc1ccc(-c2cc3cnc4ccccc4c3oc2=O)cc1 — lower, 86.5%
- O=C(/C=C/c1ccc(F)cc1)Nc1ncc(Cc2ccc(F)cc2)s1 — lower, 32.1%
- COc1cc(/C=C2\CCC/C(=C\c3cc(CN4CCCC4)c(O)c(OC)c3)C2=O)cc(CN2CCCC2)c1O — lower, 10.6%
- C=CCOc1ccc(/C=C2\SC(=S)N(CCc3ccc(O)cc3)C2=O)cc1 — lower, 114%
- CCOC(=O)C1=C(C)N=C2SC=C(c3ccc(F)cc3)N2[C@H]1c1cn(-c2ccccc2)nc1-c1ccc(Cl)cc1 — lower, 97.1%
- COc1ccc(/C=N/NC(=O)CN2CCN(c3cc4c(cc3F)c(=O)c(C(=O)O)cn4C3CC3)CC2)cc1O — lower, 103%
- Cc1nn(-c2nc(-c3cc4ccccc4oc3=O)cs2)c(C)c1N=Nc1ccccc1 — lower, 112%
- Cn1cc2c(=O)nc3c(-c4nc5ccccc5[nH]4)n[nH]n3c2n1 — lower, 78.1%
- O=C1c2cccc3cccc(c23)C(=O)N1N1C(=O)c2cccc3c(N4CCNCC4)ccc(c23)C1=O — lower, 101%
- Cc1nc2sc(C(=O)Nc3cccc4ncccc34)c(N)c2cc1C(C)O (stereo unspecified) — lower, 70.1%
- CCOC(=O)c1nc2c3ccccc3cnn2c1C(=O)c1ccc(OC)cc1 — lower, 106%
- COc1cc(/C=C2/C=C(c3ccc(C(C)(C)C)cc3)N(CCc3ccc(S(N)(=O)=O)cc3)C2=O)cc(OC)c1OC — lower, 12.4%
- Cc1nc(-n2[nH]c(=O)ccc2=O)sc1N=Nc1ccccc1 — lower, 97.5%
- CC1(Cc2ccccc2)CC2=C(C(=O)O1)C(c1ccccc1)NC(=O)N2 (stereo unspecified) — lower, 108%
- CC1=C2[C@@H](CC1)[C@]1(C)O[C@@](C3CC3)(C[C@H]1OC(=O)CO)[C@H]2OC(=O)/C=C/c1ccccc1 — lower, 38.4%
- COc1ccc(S(=O)(=O)Nc2cc(Sc3cccc4cccnc34)c(O)c3ccccc23)cc1 — lower, 18.8%
- CCN(CC)CCCN1C(=O)c2c(c(C)c3c(oc4cc(OC)ccc43)c2C)C1=O — lower, 73%
- CN1Cn2c(ccc2C(F)(F)F)C(=O)CS1(=O)=O — higher, 135%
- O=c1cc(N/N=C/c2ccc(F)cc2)c2cc(Cl)ccc2[nH]1 — lower, 113%
- Cc1cccc(-c2nnc(SCC(=O)Nc3ncc(Cc4ccccc4)s3)n2N2C(=O)CSC2=S)c1 — lower, 54.7%
- COc1ccc2c(c1)c(C(=O)c1nc(-c3cn(C)c4ccccc34)no1)cn2C — lower, 100%
- CCOC(=O)c1nnn(Cc2cc(=O)oc3c2ccc2ccccc23)c1C — lower, 112%

For `CCOC(=O)N(O)c1ccc(/C=C/c2ccccc2)cc1`, the growth was 76.8% and 69.1%.
In the case of `CCc1c2c(nc3ccc(OCc4ccc(B5OC(C)(C)C(C)(C)O5)cc4)cc13)-c1cc3c(c(=O)n1C2)COC(=O)[C@]3(O)CC`, the growth was -25.7% (active).
For `O=C(O)c1ccccc1Cc1ccc(F)c2ccccc12`, the growth was 107% and 95.9%.
`CC12OC(CC(O)C1O)n1c3ccccc3c3c4c(c5c6ccccc6n2c5c31)C(=O)N(CCN1CCOCC1)C4=O` (stereo unspecified) was tested, and the growth was -6.91% (active).
`COc1ccc(/C=N/C2=C(C#N)C(c3ccccc3)c3c(ccc4ccccc34)O2)cc1` (stereo unspecified) was tested, and the growth was -8.72% (active).
For `CN(C)CCCn1c2c(c3ccc(N4CCNCC4)cc3c1=O)C(=O)c1ccccc1-2`, the growth was -78.8% (active).
With `COc1cccc(C2C(C#N)=C(N)Oc3cc(OCCCCCC[P+](c4ccccc4)(c4ccccc4)c4ccccc4)ccc32)c1` (stereo unspecified) the growth was -63.8% (active).
For `O=C1/C(=C/c2ccccc2[N+](=O)[O-])Cc2ccccc21`, the growth was -4.67% (active) and -0.599% (active).
In the case of `Cc1ccc(/C=C/c2c(C(=O)/C=C/c3ccccc3)c(C)nc3ccccc23)cc1`, the growth was -3.35% (active).
In the case of `COc1ccc(/C(C)=C(\c2ccc(OCCN3CCCCCC3)cc2)c2ccc(OC(=O)C3CCCCC3)cc2)cc1`, the growth was -83.1% (active).

Each molecule was assayed on SF-268 CNS in the same assay as above. Settings: 10 µM unless noted.

`ON=C1CCCCCCCC1` was tested, and the growth was 99.8% and 96.9%.
In the case of `CCOC(=O)N(O)c1ccc(/C=C/c2ccccc2)cc1`, the growth was 86.3% and 81.3%.
`CCc1c2c(nc3ccc(OCc4ccc(B5OC(C)(C)C(C)(C)O5)cc4)cc13)-c1cc3c(c(=O)n1C2)COC(=O)[C@]3(O)CC` was tested, and the growth was 5.96% (active).
With `O=C(O)c1ccccc1Cc1ccc(F)c2ccccc12` the growth was 102% and 103%.
With `CN(C)CCCn1c2c(c3ccc(N4CCNCC4)cc3c1=O)C(=O)c1ccccc1-2` the growth was -24.8% (active).
For `COc1cccc(C2C(C#N)=C(N)Oc3cc(OCCCCCC[P+](c4ccccc4)(c4ccccc4)c4ccccc4)ccc32)c1` (stereo unspecified), the growth was -38.5% (active).
With `O=C1/C(=C/c2ccccc2[N+](=O)[O-])Cc2ccccc21` the growth was 66% and 42.8%.
For `COc1ccc(/C(C)=C(\c2ccc(OCCN3CCCCCC3)cc2)c2ccc(OC(=O)C3CCCCC3)cc2)cc1`, the growth was -30.6% (active).

Point of comparison: `CCOC(=O)c1nnn(Cc2cc(=O)oc3c2ccc2ccccc23)c1C`, growth 105%. Against it:
- O=S(=O)(O)c1ccc(N=Nc2ccc(N=Nc3cccc4ccccc34)c(S(=O)(=O)O)c2)cc1 — higher, 106%
- COc1ccc(-c2nn3c(-c4cc(F)c(Cl)cc4Cl)nnc3s2)cc1 — lower, 60.3%
- CCCCC1COc2cccc3c2N1C=C/C3=C\C(=O)N(C)c1cccc(Cl)c1 (stereo unspecified) — lower, 97.9%
- COc1ccc(/C=C2\COc3ccc(O)c(O)c3C2=O)c(OC)c1OC — lower, 48%
- CC12OC(CC(O)C1O)n1c3ccccc3c3c4c(c5c6ccccc6n2c5c31)C(=O)N(CCN1CCOCC1)C4=O (stereo unspecified) — lower, 17.9%
- COc1ccc(/C=N/C2=C(C#N)C(c3ccccc3)c3c(ccc4ccccc34)O2)cc1 (stereo unspecified) — lower, 50.7%
- COc1ccc(-c2cc3cnc4ccccc4c3oc2=O)cc1 — lower, 99.7%
- O=C(/C=C/c1ccc(F)cc1)Nc1ncc(Cc2ccc(F)cc2)s1 — lower, 52.3%
- COc1cc(/C=C2\CCC/C(=C\c3cc(CN4CCCC4)c(O)c(OC)c3)C2=O)cc(CN2CCCC2)c1O — lower, 35.3%
- C=CCOc1ccc(/C=C2\SC(=S)N(CCc3ccc(O)cc3)C2=O)cc1 — lower, 91.4%
- CCOC(=O)C1=C(C)N=C2SC=C(c3ccc(F)cc3)N2[C@H]1c1cn(-c2ccccc2)nc1-c1ccc(Cl)cc1 — lower, 92.4%
- COc1ccc(/C=N/NC(=O)CN2CCN(c3cc4c(cc3F)c(=O)c(C(=O)O)cn4C3CC3)CC2)cc1O — lower, 87.7%
- Cc1nn(-c2nc(-c3cc4ccccc4oc3=O)cs2)c(C)c1N=Nc1ccccc1 — the same, 105%
- Cn1cc2c(=O)nc3c(-c4nc5ccccc5[nH]4)n[nH]n3c2n1 — lower, 74.2%
- O=C1c2cccc3cccc(c23)C(=O)N1N1C(=O)c2cccc3c(N4CCNCC4)ccc(c23)C1=O — lower, 88.7%
- Cc1nc2sc(C(=O)Nc3cccc4ncccc34)c(N)c2cc1C(C)O (stereo unspecified) — lower, 87.7%
- CCOC(=O)c1nc2c3ccccc3cnn2c1C(=O)c1ccc(OC)cc1 — lower, 103%
- COc1cc(/C=C2/C=C(c3ccc(C(C)(C)C)cc3)N(CCc3ccc(S(N)(=O)=O)cc3)C2=O)cc(OC)c1OC — lower, 58.2%
- COC(=O)N/N=C/c1c[n+]([O-])c2ccccc2[n+]1[O-] — higher, 106%
- Cc1nc(-n2[nH]c(=O)ccc2=O)sc1N=Nc1ccccc1 — lower, 104%
- CC1(Cc2ccccc2)CC2=C(C(=O)O1)C(c1ccccc1)NC(=O)N2 (stereo unspecified) — higher, 110%
- Cc1ccc(/C=C/c2c(C(=O)/C=C/c3ccccc3)c(C)nc3ccccc23)cc1 — lower, 54.1%
- CC1=C2[C@@H](CC1)[C@]1(C)O[C@@](C3CC3)(C[C@H]1OC(=O)CO)[C@H]2OC(=O)/C=C/c1ccccc1 — lower, 41%
- COc1ccc(S(=O)(=O)Nc2cc(Sc3cccc4cccnc34)c(O)c3ccccc23)cc1 — lower, 11.3%
- CCN(CC)CCCN1C(=O)c2c(c(C)c3c(oc4cc(OC)ccc43)c2C)C1=O — lower, 101%
- CN1Cn2c(ccc2C(F)(F)F)C(=O)CS1(=O)=O — higher, 108%
- O=c1cc(N/N=C/c2ccc(F)cc2)c2cc(Cl)ccc2[nH]1 — higher, 106%
- Cc1cccc(-c2nnc(SCC(=O)Nc3ncc(Cc4ccccc4)s3)n2N2C(=O)CSC2=S)c1 — lower, 78.3%
- COc1ccc2c(c1)c(C(=O)c1nc(-c3cn(C)c4ccccc34)no1)cn2C — lower, 103%
